Compound activity: PubChem, National Center for Advancing Translational Sciences (NCATS)
Shown are actives, neighbours in structure and some others; about 8% of the full set was active somewhere.
ELG1 repair inh: inhibitors of ELG1-dependent DNA repair in HEK293T cells. HEK293T ELG1-luciferase reporter, luminescence, 16 h; DNA damage induced by 5-fluorouridine. Potency, µM (highest dose often 46.1 µM), without a hit: at the highest dose activity change, negative = inhibition, actives largely listed as inhibitors. 330,000 tested, 2.3% active; further: potency means the concentration at half of the fitted maximal effect; nearly all actives have a fitted effect of over 55% in size
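Cells (2,000 per well) received 5-fluorouridine plus test compound or DMSO and were incubated 16 hr at 37 °C, 5% CO2. Luciferase activity was read by luminescence 30 min after ONE-Glo addition; signal suppression marked inhibition of damage-induced ELG1 function.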
RORgamma inh: ROR gamma (mouse) transcription inhibition | P51450 | Drosophila S2 Gal4-RORgamma UAS-luciferase reporter, 20 h | Potency, µM (highest dose often 53.6 µM), inactives show at the highest dose activity change, negative = inhibition, hits mostly inhibitors | 310,000 tested, 5.4% active; further: potency means the concentration at half of the fitted maximal effect; nearly all actives have a fitted effect of over 60% in size
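Luciferase reporter read in Schneider cells carrying Gal4-RORγ (mouse) and UAS-Photinus luciferase; cells given compound 1 h before 700 uM copper sulfate induction, then incubated 20 h at ambient temperature.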
Coupling enz: counter-screen for Giardia aldolase inhibitors: coupling enzyme system; coupling enzyme system counterscreen, AmpLite Red fluorescence; activity change, negative = inhibition, % at 58.2 µM, hits read low; 290,000 tested, 0.67% active; AID 2472; in the data active means activity change below about -30%
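Final compound at 57.5 uM, incubated 10 min at RT with coupling enzyme reagent (glyceraldehyde-3-phosphate), then 20 min with substrate and AmpLite Red detection. Fluorescence read at 525/598 nm; tests interference with the coupling assay, not aldolase inhibition.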
Gal4-VP16 FLuc: Gal4-VP16 reporter inhibition counter-screen. Drosophila S2 Gal4-VP16 UAS-luciferase, luminescence, 20 h. Potency, µM (highest dose often 53.6 µM), inactives show at the top dose activity, negative = inhibition, actives largely listed as inhibitors. 310,000 tested, 3.5% active. AID 2546;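 further: Gal4-VP16 expression switched on by copper sulfate through the metallothionein promoter; potency means the concentration at half of the fitted maximal effect; nearly all actives have a fitted effect of over 50% in size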
TSHR antag: human thyrotropin receptor antagonism; P16473; TSHR-expressing cells, TSH-stimulated cAMP HTRF, 2 h; active compounds read low; activity change, negative = inhibition, % at 11.5 µM; 330,000 tested, 0.2% active; AID 504810;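 active means activity change below a set negative limit, meaning inhibition stronger than a set level, cut at about -70% in these data; inconclusive means activity change between two set negative limits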
Target sequence (P16473 whole entry, looked up): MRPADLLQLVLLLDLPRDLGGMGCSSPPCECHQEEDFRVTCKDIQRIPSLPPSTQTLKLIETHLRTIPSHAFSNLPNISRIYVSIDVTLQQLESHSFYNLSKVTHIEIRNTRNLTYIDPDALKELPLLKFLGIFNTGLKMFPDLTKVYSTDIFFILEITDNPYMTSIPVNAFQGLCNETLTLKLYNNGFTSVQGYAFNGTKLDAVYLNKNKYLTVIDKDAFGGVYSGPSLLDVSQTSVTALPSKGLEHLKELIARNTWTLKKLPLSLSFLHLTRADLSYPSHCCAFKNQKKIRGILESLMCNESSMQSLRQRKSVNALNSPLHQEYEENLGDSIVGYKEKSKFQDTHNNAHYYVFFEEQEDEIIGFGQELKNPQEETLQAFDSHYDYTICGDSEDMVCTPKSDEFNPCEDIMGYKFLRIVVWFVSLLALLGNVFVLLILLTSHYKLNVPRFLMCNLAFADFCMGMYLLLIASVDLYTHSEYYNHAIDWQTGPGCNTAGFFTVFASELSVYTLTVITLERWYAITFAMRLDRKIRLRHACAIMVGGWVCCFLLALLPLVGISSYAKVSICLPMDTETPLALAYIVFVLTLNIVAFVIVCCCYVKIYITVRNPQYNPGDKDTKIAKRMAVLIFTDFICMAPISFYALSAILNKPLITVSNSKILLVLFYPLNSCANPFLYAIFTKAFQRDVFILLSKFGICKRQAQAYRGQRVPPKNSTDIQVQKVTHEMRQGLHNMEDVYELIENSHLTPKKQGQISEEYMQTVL
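TSHR-expressing cells, 200/well, pre-treated with compound, then stimulated with EC80 TSH (4nM final) for 2 hours at 37 deg C. cAMP measured by competitive HTRF: anti-cAMP cryptate antibody in lysis buffer plus cAMP-d2, read after 30 minutes at room temperature.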
An asterisk follows results filed as active; [ ] = remark or other dose. Unless noted, the call rests on the fitted dose curve; in most records, active means well fitted curve in the direction sought with a large enough effect; inconclusive means small, poorly fitted or top-dose-only effect, or another doubt; inactive means no such curve, though single readings can be large; an effect the other way counts as inactive or inconclusive. On the % scale 0 is the no-effect control and ±100 the full control effect.

Results for N=c1c(C(=O)NC2CCCCC2)cc2c(=O)n3ccccc3nc2n1Cc1ccco1 ?
ELG1 repair inh: -4%; RORgamma inh: -9%; Coupling enz: -1; Gal4-VP16 FLuc: 1%; TSHR antag: -3

How did CCOC(=O)c1ccc(S(=O)(=O)N2CCN(c3ccccn3)CC2)cc1 do in these assays?
ELG1 repair inh: inconclusive; RORgamma inh: -2%; Coupling enz: 4; Gal4-VP16 FLuc: 0%; TSHR antag: -13

What do the screens show for `CCCCN1CN(Cc2ccco2)CNC1=S`?
ELG1 repair inh: 11%; RORgamma inh: 13µM*; Coupling enz: 3; Gal4-VP16 FLuc: inconclusive; TSHR antag: 5

What do the screens show for `C1=C(CCNc2ncnc3c2[nH]c2ccccc23)CCCC1`?
ELG1 repair inh: 18%; RORgamma inh: 7.9µM*; Coupling enz: 1; Gal4-VP16 FLuc: 0.71µM*; TSHR antag: inconclusive

Results for CC(NC(=S)NCCCN1CCOCC1)C1CC2CCC1C2 (stereo unspecified) ?
ELG1 repair inh: -10%; RORgamma inh: 5.6µM*; Coupling enz: 3; Gal4-VP16 FLuc: inconclusive; TSHR antag: 0

Results for CC(C)C[C@@H](CC(=O)N[C@@H](CCC(=O)O)CC(=O)O)NC(=O)[C@@H]1CNCC[C@H]1NC(=O)C[C@@H](NC(=O)C[C@H](Cc1c[nH]c2ccccc12)NC(=O)[C@@H]1CNCC[C@H]1N)C(C)C ?
RORgamma inh: 2%; Coupling enz: 0; Gal4-VP16 FLuc: -13%

What do the screens show for `Cc1ccc(Sc2nnc(Cc3ccccc3)c3ccccc23)cc1`?
ELG1 repair inh: inconclusive; RORgamma inh: 13µM*; Coupling enz: 0; Gal4-VP16 FLuc: inconclusive; TSHR antag: -1

How did Cc1ccccc1Cn1c(=O)n(C)c(=O)c2sccc21 do in these assays?
ELG1 repair inh: inconclusive; RORgamma inh: 19%; Coupling enz: 0; Gal4-VP16 FLuc: -3%; TSHR antag: 7

What do the screens show for `COc1ccc2c(c1)C(c1ccccc1OC)CC(=O)O2` (stereo unspecified)?
RORgamma inh: 4%; Coupling enz: -1; Gal4-VP16 FLuc: 0%

Results for O=C(NC(=S)N(CCc1ccccc1)CCc1ccccc1)c1ccco1 ?
ELG1 repair inh: -3%; RORgamma inh: 0.11µM*; Coupling enz: 17; Gal4-VP16 FLuc: 0.045µM*; TSHR antag: 4

How did CCOc1ccc(CCn2c(-c3ccco3)nc3ccccc3c2=O)cc1OCC do in these assays?
ELG1 repair inh: 9.2µM*; RORgamma inh: inconclusive; Coupling enz: -2; Gal4-VP16 FLuc: -1%; TSHR antag: -9

What do the screens show for `O=C(CCc1nnc2ccc(N3CCC4(CC3)OCCO4)nn12)Nc1ccc(F)cc1`?
ELG1 repair inh: 7%; RORgamma inh: -10%; Coupling enz: 1; Gal4-VP16 FLuc: -12%; TSHR antag: 17

What do the screens show for `O=C(CN1C(=O)NC(Cc2c[nH]c3ccccc23)C1=O)Nc1cccc(S(=O)(=O)N2CCCCCC2)c1` (stereo unspecified)?
ELG1 repair inh: 21µM*; RORgamma inh: inconclusive; Coupling enz: -9; Gal4-VP16 FLuc: -46%; TSHR antag: -5

What do the screens show for `CCOC(=O)N1CCN(Cc2nc3c(c(=O)n(C)c(=O)n3C)n2Cc2cccc(C)c2)CC1`?
ELG1 repair inh: 18µM*; RORgamma inh: 1%; Coupling enz: 7; Gal4-VP16 FLuc: 0%; TSHR antag: 25

Results for COc1ccc2[nH]c3c(c2c1)CCN1C(=O)C(CC(=O)NC(C)(C)C)C[C@H](C(=O)N2CCCCC2)[C@@]31C (stereo partly specified) ?
ELG1 repair inh: 7%; TSHR antag: 1

What do the screens show for `Nc1cccc(-c2nc3ccccc3[nH]2)c1`?
ELG1 repair inh: inconclusive; RORgamma inh: inconclusive; Coupling enz: 8; Gal4-VP16 FLuc: -3%; TSHR antag: -4

What do the screens show for `CC(=O)c1ccc(-n2cc(-c3ccc(C(C)(C)C)cc3)[n+]3c2SCCC3)cc1`?
ELG1 repair inh: 7.3µM*; RORgamma inh: -22%; Coupling enz: -2; Gal4-VP16 FLuc: 11µM*; TSHR antag: 2

How did COc1ccc(NC(=O)N(C)C[C@H]2Oc3c(NS(=O)(=O)c4cccs4)cccc3C(=O)N([C@@H](C)CO)C[C@@H]2C)cc1 do in these assays?
ELG1 repair inh: inconclusive; TSHR antag: -1

What do the screens show for `COc1ccc(Nc2nc(Nc3ccc(OC)cc3)nc(-n3[nH]c(=O)c(C)c3C)n2)cc1`?
ELG1 repair inh: 2.3µM*; RORgamma inh: 1.3µM*; Coupling enz: 1; Gal4-VP16 FLuc: 4µM*; TSHR antag: -2

What do the screens show for `Cc1ccccc1/C=N/Nc1nc2ccccc2[nH]1`?
ELG1 repair inh: inconclusive; RORgamma inh: 7.1µM*; Coupling enz: 0; Gal4-VP16 FLuc: -93%; TSHR antag: -8

Results for Cc1ccccc1NC(=O)CSc1nc(COc2ccccc2)nc2ccccc12 ?
ELG1 repair inh: 26µM*; RORgamma inh: -38%; Coupling enz: 2; Gal4-VP16 FLuc: -23%; TSHR antag: -2

What do the screens show for `C[C@H]1NC(=O)NC1=O`?
RORgamma inh: -28%[16.9 µM]; Coupling enz: 1; Gal4-VP16 FLuc: 4%[17 µM]

How did O=C(Nc1ccccc1)c1ccccc1NS(=O)(=O)c1ccc(Cl)s1 do in these assays?
ELG1 repair inh: -16%; RORgamma inh: inconclusive; Coupling enz: 12; Gal4-VP16 FLuc: inconclusive; TSHR antag: inconclusive

Results for CCN(c1ccc(NC(=O)c2ccc(N3CCCC3=O)cc2)cc1)C(C)C ?
ELG1 repair inh: inconclusive; TSHR antag: -12

What do the screens show for `CC(C)(C)N(Cc1ccccc1)C(=O)c1cccs1`?
ELG1 repair inh: -12%; RORgamma inh: 32%; Coupling enz: 7; Gal4-VP16 FLuc: -5%; TSHR antag: -6

What do the screens show for `O=C(Cn1c(=O)c2cccn2c2ccccc21)Nc1cc(F)ccc1F`?
ELG1 repair inh: 4%; RORgamma inh: 4%; Gal4-VP16 FLuc: 1%; TSHR antag: 22

What do the screens show for `CN1CCN(c2ccc(-c3ccc4ccccc4n3)cc2)CC1`?
ELG1 repair inh: inconclusive; RORgamma inh: 0.32µM*; Coupling enz: -1; Gal4-VP16 FLuc: inconclusive; TSHR antag: 5

Results for Cc1ccc(N2CC(NC(=O)N3CCN(C(=O)c4ccco4)CC3)CC2=O)cc1 (stereo unspecified) ?
ELG1 repair inh: 0%; TSHR antag: 2

How did O=C(NNC(=O)c1ccccc1-n1cccc1)c1ccc(Cl)nc1 do in these assays?
ELG1 repair inh: -2%; TSHR antag: -9

What do the screens show for `CN(C)c1ccc2c(O)cc(=O)n(C)c2c1`?
ELG1 repair inh: 9%; RORgamma inh: inconclusive; Coupling enz: -37*; Gal4-VP16 FLuc: -15%; TSHR antag: -6
